# Measurements published in PubChem BioAssay.
# Where “and” joins values, the source holds several entries; their conditions need not be identical. Equal values may be shown once. A number with no mark means an inactive call. Calls of active or inactive are those of the source. No rule for the calls is given here.
# Experiments:
# [1] = tested on: Botulinum neurotoxin type F light chain protease (Clostridium botulinum); experiment: Botulinum neurotoxin type F light chain protease inhibition, multiplex microsphere flow cytometry, validation set (AID 588459); settings: multiplex microsphere protease substrate cleavage assay, at 10 µM, stronger effect = higher value
# [2] = target: Botulinum neurotoxin type A (Clostridium botulinum) (UniProt P0DPI0); experiment: BoNT/A light chain protease inhibitors, biochemical, multiplex microsphere flow cytometry, validation set (AID 588460); settings: at 10 µM, stronger effect = higher value
# [3] = target: Lethal factor (Bacillus anthracis) (UniProt P15917); experiment: Lethal factor protease inhibitors, Bacillus anthracis, multiplex microsphere cleavage assay, validation set (AID 588461); settings: flow cytometry, at 10 µM, stronger effect = higher value
# Lethal factor (Bacillus anthracis), sequence (P15917 whole entry, looked up): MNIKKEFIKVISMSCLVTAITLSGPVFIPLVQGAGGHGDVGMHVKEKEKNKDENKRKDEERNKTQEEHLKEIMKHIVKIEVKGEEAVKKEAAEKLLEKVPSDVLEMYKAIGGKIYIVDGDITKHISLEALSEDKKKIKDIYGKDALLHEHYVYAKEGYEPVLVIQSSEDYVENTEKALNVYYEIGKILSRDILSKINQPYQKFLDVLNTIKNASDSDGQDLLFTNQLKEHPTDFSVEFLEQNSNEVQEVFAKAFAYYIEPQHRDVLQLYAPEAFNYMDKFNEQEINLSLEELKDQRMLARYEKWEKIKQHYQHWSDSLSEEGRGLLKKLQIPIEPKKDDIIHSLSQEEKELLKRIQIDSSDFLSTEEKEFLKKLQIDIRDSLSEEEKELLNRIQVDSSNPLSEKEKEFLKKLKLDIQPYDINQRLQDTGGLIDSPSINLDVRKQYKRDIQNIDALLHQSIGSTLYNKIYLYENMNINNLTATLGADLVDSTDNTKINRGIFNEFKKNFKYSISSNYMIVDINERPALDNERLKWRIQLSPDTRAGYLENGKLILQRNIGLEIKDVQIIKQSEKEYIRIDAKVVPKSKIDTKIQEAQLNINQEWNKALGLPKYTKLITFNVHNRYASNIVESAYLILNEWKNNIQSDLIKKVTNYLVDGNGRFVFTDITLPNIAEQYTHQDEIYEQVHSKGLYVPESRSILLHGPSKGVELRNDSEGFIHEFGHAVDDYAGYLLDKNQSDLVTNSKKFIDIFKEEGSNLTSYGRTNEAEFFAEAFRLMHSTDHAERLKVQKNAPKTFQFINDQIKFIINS
# Botulinum neurotoxin type A (Clostridium botulinum), sequence (P0DPI0 whole entry, looked up): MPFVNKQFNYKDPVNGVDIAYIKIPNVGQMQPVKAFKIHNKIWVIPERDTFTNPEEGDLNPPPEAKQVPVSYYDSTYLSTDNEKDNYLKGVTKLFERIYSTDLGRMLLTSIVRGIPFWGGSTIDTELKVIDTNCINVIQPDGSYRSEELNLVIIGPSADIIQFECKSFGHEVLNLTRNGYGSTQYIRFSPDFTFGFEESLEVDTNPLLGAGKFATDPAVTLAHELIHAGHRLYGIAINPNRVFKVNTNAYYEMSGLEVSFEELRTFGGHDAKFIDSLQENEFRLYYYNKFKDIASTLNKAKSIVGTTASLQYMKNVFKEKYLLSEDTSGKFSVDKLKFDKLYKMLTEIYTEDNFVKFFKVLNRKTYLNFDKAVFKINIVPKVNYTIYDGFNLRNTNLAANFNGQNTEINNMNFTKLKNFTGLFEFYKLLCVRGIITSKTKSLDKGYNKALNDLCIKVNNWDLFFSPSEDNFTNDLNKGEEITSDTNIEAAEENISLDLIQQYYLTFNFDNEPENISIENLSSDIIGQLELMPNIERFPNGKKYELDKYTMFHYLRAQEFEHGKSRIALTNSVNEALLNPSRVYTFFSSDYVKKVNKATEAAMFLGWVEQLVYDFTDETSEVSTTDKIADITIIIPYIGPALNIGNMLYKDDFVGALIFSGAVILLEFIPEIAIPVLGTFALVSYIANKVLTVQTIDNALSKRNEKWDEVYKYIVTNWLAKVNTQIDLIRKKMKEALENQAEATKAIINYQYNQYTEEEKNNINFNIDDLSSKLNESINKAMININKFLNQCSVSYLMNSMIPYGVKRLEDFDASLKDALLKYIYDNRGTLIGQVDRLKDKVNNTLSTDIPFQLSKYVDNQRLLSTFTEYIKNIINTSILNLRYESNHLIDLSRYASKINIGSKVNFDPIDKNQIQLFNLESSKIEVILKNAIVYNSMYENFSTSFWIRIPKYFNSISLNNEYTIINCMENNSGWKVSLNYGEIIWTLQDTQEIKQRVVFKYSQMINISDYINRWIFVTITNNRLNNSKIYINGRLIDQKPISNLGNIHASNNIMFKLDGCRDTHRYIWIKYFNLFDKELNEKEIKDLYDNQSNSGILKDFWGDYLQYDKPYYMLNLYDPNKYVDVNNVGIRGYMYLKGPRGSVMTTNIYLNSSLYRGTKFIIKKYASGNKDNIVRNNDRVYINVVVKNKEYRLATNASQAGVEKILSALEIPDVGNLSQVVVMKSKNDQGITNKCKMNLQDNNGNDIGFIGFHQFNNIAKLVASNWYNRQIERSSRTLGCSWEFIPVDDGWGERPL
SMILES,inhibition [1],inhibition [2],inhibition [3]
COc1cc(C(=O)NCCCCCC(=O)O)cc(OC)c1OC,1.3%,-0.4%,-13.3%
CN1CCN2c3ccccc3Cc3ccccc3C2C1 (centres undefined),0.3%,0.5%,
CC(=O)OCC(=O)[C@@]12OC(C)(C)O[C@@H]1C[C@H]1[C@@H]3C[C@H](F)C4=CC(=O)C=C[C@]4(C)[C@@]3(F)[C@@H](O)C[C@@]12C,-3.5%,-1.4%,
C=C(C)Cn1c(NCCOC)nc2c1c(=O)[nH]c(=O)n2C,0.2%,-0.3%,-5.2%
CC1(C)NC(C(=O)O)Cc2c1[nH]c1ccccc21 (centres undefined),-1.6%,1%,-2.8%
CCCC(=O)O[C@]1(C(=O)CO)CC[C@H]2[C@@H]3CCC4=CC(=O)CC[C@]4(C)[C@H]3[C@@H](O)C[C@@]21C,5.1%,0.1%,-0.6%
O=C(Cc1ccc(Br)cc1)c1ccc(O)cc1O,-3.5%,-0.4%,-5.4%
NC[C@H]1O[C@H](O[C@H]2[C@H](O)[C@@H](O[C@H]3O[C@H](CO)[C@@H](O)[C@H](N)[C@H]3O)[C@H](N)C[C@@H]2N)[C@H](N)C[C@@H]1O,3.4%,-1.1%,-1.8%
COc1ccc(C(=O)NC(=O)NC2(C(Cl)(Cl)Cl)OCCO2)cc1,0.9%,-1.2%,3.1%
CN(C)CCN(Cc1ccc(Cl)cc1)c1ccccn1,-0.9%,0.1%,-1.2%
COc1ccc2c3c([nH]c2c1)C1(NCC3)C(=O)Nc2ccccc21 (centres undefined),-3%,-0.7%,-4.5%
CNCCCN1c2ccccc2CCc2ccccc21,-0.9%,-0.6%,3.8%
CC(C)[C@H]1CN(C)CCN1Cc1cn(C)nc1-c1cccc(Cl)c1,12%,8.3%,8.2%
CC(N=C(NC#N)Nc1ccncc1)C(C)(C)C (centres undefined),0.4%,2.3%,
c1ccc(SSc2ccccc2)cc1,0.3%,-1.5%,-8.9%
OCCC1CN(Cc2nc(-c3ccccc3)cs2)CCN1Cc1ccc(F)cc1 (centres undefined),3.5%,0.9%,8.5%
COc1ccccc1N1C(=O)C2CC(C)=C(C)CC2C1=O (centres undefined),-2.6%,-0.4%,3.9%
CCOC(=O)C1C(=O)CC(C)(O)C(C(=O)OCC)C1/C=C/c1ccccc1 (centres undefined),1.1%,1%,-1.4%
COc1cc2nc(N3CCN(C(=O)C4COc5ccccc5O4)CC3)nc(N)c2cc1OC (centres undefined),-0.3%,0%,-2.9%
NC(N)=NC(N)=NCCc1ccccc1,-1%,-0.8%,
COc1ccc(NC(=O)CC(c2ccccc2)c2ccco2)cc1 (centres undefined),2.3%,0.9%,9.1%
O=C(NC1CCCCC1)N1CCc2[nH]c3ccccc3c2C1,36.5% (active),3.5%,5%
COc1ccc(/C=C2\CCc3ccccc3C2=O)c(OC)c1OC,6.4%,0.8%,3.9%
CCOC(=O)C1C(=O)OC(C)(C)C1C(C)C(=O)c1ccc(C)cc1 (centres undefined),4.4%,0.5%,4.6%
CNC(=O)Oc1ccc2c(c1)[C@]1(C)CCN(C)[C@@H]1N2C,-0.4%,1.1%,0.5%
CNC[C@H](O)c1cccc(O)c1,1.5%,2.2%,
COc1ccc2oc(=O)c(C(=O)N3CCN(c4ccccc4)CC3)cc2c1,-1%,0.2%,1.6%
CC(C)c1ccc(OCc2ccc(C(=O)O)o2)cc1,0.6%,-0.2%,2.5%
CCC1(c2ccccc2)C(=O)NCNC1=O,0%,-0.9%,
CC(=O)OCC[N+](C)(C)C,-3.2% and 0.5%,0.2% and -1.8%,3.8% and -0.3%
